Hits are enriched below; roughly 10% of the tested compounds scored in any of these assays.
Luc counter: Kinase-Glo luciferase inhibition (counter-screen); AID 1379; 0.28% of 200,000 active; Kinase-Glo luciferase, ATP luminescence, 8 min; Potency, µM (series often up to 38.3 µM), for the others: top-dose activity change, negative = inhibition, hits mostly inhibitors; active = well fitted inhibition curve with a large enough effect; inconclusive = small, poorly fitted or top-dose-only effect; also: potency is read from the fitted curve at half-maximal effect; nearly all actives have a fitted effect of over 60% in size
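Recombinant Kinase-Glo luciferase, 10 uM ATP (linear range), luciferin; imidazole pH 7.2 / KCl / MgCl2 / Tween / BSA buffer; 8 min RT; luminescence.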
HPGD block: blocks human HPGD enzyme activity. purified HPGD, NADH fluorescence kinetic, PGE2 substrate. AID 894. Potency, µM, inactives show at the highest dose activity change, negative = inhibition, usual class: inhibitors. 4.3% of 150,000 active; also: potency is read from the fitted curve at half-maximal effect
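NADH formation kinetics: reaction with 30 uM PGE2 and 1 mM NAD+ (final), 20 nM enzyme, Tris-HCl pH 8 with Tween 20, after 15 min compound preincubation at room temperature. Fluorescence change, last versus first of five reads.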
ALDH1A1 inh: inhibitors of human aldehyde dehydrogenase 1A1; Purified ALDH1A1, NADH fluorescence, propionaldehyde substrate; Potency, µM (series often up to 75.3 µM), for inactives: top-dose activity, negative = inhibition, hits mostly inhibitors; 7.3% of 220,000 active; P00352;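 also: potency is read from the fitted curve at half-maximal effect; plate controls were no enzyme wells and a reference inhibitor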
Target sequence (P00352 whole entry, looked up): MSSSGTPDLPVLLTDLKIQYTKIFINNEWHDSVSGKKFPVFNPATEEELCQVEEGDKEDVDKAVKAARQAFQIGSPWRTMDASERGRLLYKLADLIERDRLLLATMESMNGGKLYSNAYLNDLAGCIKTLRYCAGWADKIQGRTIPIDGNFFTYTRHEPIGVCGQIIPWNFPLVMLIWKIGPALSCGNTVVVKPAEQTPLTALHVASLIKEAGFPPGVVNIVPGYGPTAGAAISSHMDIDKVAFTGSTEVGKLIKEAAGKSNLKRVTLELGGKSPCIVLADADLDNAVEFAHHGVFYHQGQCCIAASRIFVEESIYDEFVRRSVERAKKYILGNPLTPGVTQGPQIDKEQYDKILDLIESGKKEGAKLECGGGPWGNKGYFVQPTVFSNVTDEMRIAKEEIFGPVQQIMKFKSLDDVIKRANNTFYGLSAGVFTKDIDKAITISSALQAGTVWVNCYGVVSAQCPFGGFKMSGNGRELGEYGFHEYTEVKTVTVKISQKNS
PNC inhibitor: inhibitors of perinucleolar compartment assembly; PC3M PTB-GFP, PNC prevalence imaging, 16 h; stronger effect = lower value; activity change (PNC), negative = inhibition, % at 10 µM; 3.1% of 140,000 active; AID 2417;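 active = readout at or below -70, meaning at least 70% loss of cells showing the perinucleolar compartment, a nuclear body marking cancer cells; inconclusive = readout between -30 and a set limit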;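 also: plate controls were DMSO wells for no effect and camptothecin positive control wells for full effect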
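PC3M cells stably expressing PTB-GFP, 750–1000 cells/well, treated 16 h at 37 °C with compound (23 nl of library stock), in duplicate. After paraformaldehyde fixation and Hoechst stain, imaged at 20x; PNC prevalence scored by image analysis.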
Lamin A splicing: changes lamin A minigene splicing in HeLa cells. HeLa LMNA splicing GFP/RFP minigene ratio, 48 h. Potency, µM (series often up to 46.1 µM), inactives show at the top dose ratio change, negative = inhibition, usual class: inhibitors. 0.01% of 200,000 active; active = well fitted inhibition curve with a large enough effect in the signal ratio, with a control signal flat, not every such curve was filed as active; inconclusive = small, poorly fitted or top-dose-only effect, or effect the other way, or a change in a side signal; the % refers to the signal ratio; also: potency is read from the fitted curve at half-maximal effect
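Read-out is the ratio of GFP to DsRed2 object intensity, acquired by 488 nm laser-scanning cytometry on HeLa lamin A-EGFP minigene reporter cells. Compound incubation 48 hrs at 37 °C in Opti-MEM with 2% FBS; DMSO 0.5% final.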
An asterisk follows results filed as active; u = inconclusive; x = not tested or not shown; [ ] = dose if it differs, or a comment. Unless noted, calls follow the shape of the dose curve; as a rule, active = well fitted inhibition curve with a large enough effect (not every such curve was filed as active); inconclusive = small, poorly fitted or top-dose-only effect, or another doubt; inactive = no such curve, though single readings can be large or run the other way. Unless noted, % is scaled to controls: 0 for no effect and ±100 for the full control effect.

SMILES	Luc counter	HPGD block	ALDH1A1 inh	PNC inhibitor	Lamin A splicing
Cc1ccccc1-c1nc(NCCN2CCOCC2)c2ccccc2n1	-4%	-15%	6%	x	9%
O=c1c2ccccc2nc(SCc2cc([N+](=O)[O-])cc3c2OCOC3)n1-c1ccccc1	-3%	-2%	7%	-92*	4%
Cc1cccc(N2CCN(C(=O)c3cc(S(=O)(=O)N(C)C)ccc3N3CCCC3)CC2)c1C	2%	x	u	x	u
COc1ccc(C(NC(=O)c2cccc(F)c2)c2ccccc2)cc1 (stereo not drawn)	x	x	u	36	u
COC(=O)N1CCC2(CCN(Cc3nccs3)CC2)CC1	0%	-1%	8%	x	x
CCOC(=O)N1CCC(NC(=O)C2CCN(C(=O)c3cc4oc(C)cc4n3Cc3c(F)cccc3Cl)CC2)CC1	1%	x	20µM*	x	x
CC1CCCC/C1=N\Nc1ccc(S(N)(=O)=O)cc1[N+](=O)[O-] (stereo not drawn)	-2%	-11%	-8%	-8	-6%
CCOC(=O)c1cnc(SC)nc1Oc1cccc(NS(=O)(=O)c2ccc(Cl)cc2)c1	0%	-12%	0%	-100*	u
CCC1(O)CC2CN(CCc3c([nH]c4ccccc34)[C@@](C(=O)OC)(c3cc4c(cc3OC)N(C)C3[C@]45CCN4CC=C[C@@](CC)([C@@H](OC(C)=O)[C@]3(O)C(=O)OC)[C@H]45)C2)C1 (stereo partly drawn)	-3%	-5%	-11%	x	u
CCn1nnnc1SCC(=O)Nc1nnc(C(C)C)s1	-3%	3%	u	u	5%
Fc1cc(F)c(C2SCCN2C(=S)Nc2cccc(C(F)(F)F)c2)c(F)c1 (stereo not drawn)	x	x	14µM*	x	x
COc1ccc(CC(=O)N2CCN(C(=O)c3ccco3)CC2)cc1	-2%	u	20µM*	7	-1%
O=C(O)c1ccccc1-c1ccc(/C=c2\sc3nc4cc(Br)cnc4n3c2=O)o1	-3%	32µM*	22µM*	u	-1%
COc1ccccc1CN1CC2(CCN(C(=O)c3cccc(F)c3)CC2)C1	2%	-13%	u	x	x
C=CCn1c(N)c(C(=O)Nc2ccccc2OC)sc1=S	x	x	22µM*	u	-4%
Cc1ccc(C(=O)NC(=S)Nc2ccc(NC(=O)c3cccs3)cc2)cc1[N+](=O)[O-]	1%	-13%	13µM*	u	-2%
COc1ccc(Cc2nnc(SCC(=O)NCc3ccco3)o2)cc1	2%	20µM*	u	u	5%
CC(=O)c1cnc2cc(-c3ccccc3)nn2c1C	-3%	u	u	u	-5%
O=C(Cn1nc(Cl)nc1Cl)c1cc2ccccc2oc1=O	-3%	u	u	u	9%
COn1c2c(c3c4nonc4ccc31)CCCC2	-1%	u	u	24	10%
Cc1ccc2c(CSc3nnc(N)s3)cc(=O)oc2c1	-6%	20µM*	22µM*	19	4%
CCOc1ccc(N2C(=O)C3Sc4[nH]c(=O)sc4C(/C=C/c4ccccc4)C3C2=O)cc1 (stereo not drawn)	1%	-20%	11µM*	13	-10%
O=c1nc2n(c3sc4c(c13)CCCC4)C(CBr)CS2 (stereo not drawn)	-3%	u	13µM*	14	u
O=C(CN1C(=O)CCc2cc(S(=O)(=O)N3CCOCC3)ccc21)NCc1ccc(Cl)cc1	x	x	x	x	7%[46 µM]
O=C(NCCSCc1c(F)cccc1Cl)c1ccco1	1%	5µM*	16µM*	-15	-3%
SMILES	Luc counter	HPGD block	ALDH1A1 inh	PNC inhibitor	Lamin A splicing
Cc1cc2c3c(c1C)C(=O)C(=O)N3C(C)(C)CC2C (stereo not drawn)	-4%	x	2%	x	25%[46 µM]
C=CCNC(=O)c1ccccc1NC(=O)c1ccccc1SC	1%	x	u	x	7%[46 µM]
CCN1C(=O)S/C(=C/c2ccc(Sc3nc4ccccc4[nH]3)o2)C1=O	-2%	13µM*	9%	u	u
COc1nc(-c2ccc(C)cc2)ccc1-c1noc(-c2ccco2)n1	-1%	u	u	0	u
COc1ccc(NC(=O)/C=C/c2cccc(F)c2)cn1	-1%	-4%	-3%	u	u
CCc1cc(=O)oc2cc(C)cc(OC(=O)c3ccco3)c12	4%	0%	10µM*	-8	-16%

Screening results deposited in PubChem BioAssay by National Center for Advancing Translational Sciences (NCATS).
